Assay outcomes (PubChem BioAssay)
An excerpt weighted towards active compounds, which were near 12% of everything screened.
TDP1 block: TDP1 (human) enzyme inhibition. recombinant TDP1, AlphaScreen DNA substrate cleavage. Q9NUW8. Potency, µM (titrated, usually from 130 µM), for the others: top-dose activity change, negative = inhibition, usual class: inhibitors. 350,000 tested, 0.28% active; also: % is scaled to controls: 0 for no effect and ±100 for the full control effect; nearly all actives have a fitted effect of over 40% in size
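Here, a 5' biotin and 3' phosphotyrosine-FITC DNA oligonucleotide reports Tdp1 activity: intact substrate bridges AlphaScreen beads, while cleavage leaves a 3' phosphate and drops signal. All incubations at room temperature.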
HP1b chromo inh: HP1-beta chromodomain-methylated histone interaction inhibition; Potency, µM (highest dose often 114 µM), inactives show at the highest dose activity change, negative = inhibition, actives largely listed as inhibitors; AID 540317; 390,000 tested, 0.56% active; P83916; AlphaScreen HP1-beta / biotin-H3K9me3 peptide binding; also: nearly all actives have a fitted effect of over 70% in size
Target sequence (P83916 whole entry, looked up): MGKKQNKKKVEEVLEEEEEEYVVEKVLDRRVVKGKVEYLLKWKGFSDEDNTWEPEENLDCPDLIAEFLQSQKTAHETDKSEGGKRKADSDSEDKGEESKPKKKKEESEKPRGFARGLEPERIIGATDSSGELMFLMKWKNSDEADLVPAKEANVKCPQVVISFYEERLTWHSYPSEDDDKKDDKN
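HP1-beta protein (50 nM final) preincubated 30 min at room temperature with biotinylated H3(1-18)K9me3 peptide (50 nM) in PBS pH 7.4, 0.01% Tween-20, then compound added for 30 min. AlphaScreen streptavidin donor/nickel chelate acceptor beads (10 ug/mL final), 30 min dark, luminescence read.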
BAZ2B inh: blocks human BAZ2B; Potency, µM (highest dose often 114 µM), without a hit: top-dose activity change, negative = inhibition, actives largely listed as inhibitors; Q9UIF8; AlphaScreen BAZ2B-H3K14Ac peptide displacement; 360,000 tested, 4.4% active; also: % is scaled to controls: 0 for no effect and ±100 for the full control effect; nearly all actives have a fitted effect of over 60% in size
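BAZ2B (50 nM) with biotin-H3(5-23)K14Ac peptide (50 nM) in PBS pH 7.4, 0.01% Tween-20, preformed 30 min, then compound 30 min at room temperature; top concentration 110uM. AlphaScreen streptavidin donor/nickel chelate acceptor beads (10 ug/mL final), 20 min dark, signal read.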
JMJD2A Tudor: inhibitors of human JMJD2A Tudor domain; O75164; AlphaScreen JMJD2A-Tudor / H3K4me3 peptide binding; Potency, µM (series often up to 114 µM), inactives show top-dose activity change, negative = inhibition, most hits filed as inhibitors; 390,000 tested, 4.4% active; AID 504339; also: % is scaled to controls: 0 for no effect and ±100 for the full control effect; nearly all actives have a fitted effect of over 50% in size
G9a block: inhibitors of human histone lysine methyltransferase G9a; Q96KQ7; G9a H3K9 monomethylation, AlphaScreen, 2 h; Potency, µM (doses to about 102 µM), for the others: top-dose activity, negative = inhibition, usual class: inhibitors; 350,000 tested, 8.8% active; AID 504332; also: % is scaled to controls: 0 for no effect and ±100 for the full control effect; nearly all actives have a fitted effect of over 75% in size
Target sequence (Q96KQ7 913-1193 limits assumed): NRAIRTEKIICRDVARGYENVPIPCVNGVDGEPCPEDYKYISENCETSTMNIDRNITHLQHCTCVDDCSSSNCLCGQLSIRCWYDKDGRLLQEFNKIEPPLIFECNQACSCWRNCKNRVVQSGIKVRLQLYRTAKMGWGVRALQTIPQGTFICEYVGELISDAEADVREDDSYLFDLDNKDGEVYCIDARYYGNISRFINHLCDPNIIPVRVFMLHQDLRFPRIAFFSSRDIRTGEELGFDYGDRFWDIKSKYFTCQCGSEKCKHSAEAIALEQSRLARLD
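Chemiluminescent proximity detection of H3K9 monomethylation, read after 10 min bead incubation in the dark. Reaction: 20 nM G9a, 500 nM biotin-H3K9 peptide, 20 uM SAM cofactor, 2 h, room temperature, following 15 min enzyme-compound preincubation.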
Sfp inh: blocks B. subtilis Sfp PPTase activity | Q9F4F7 | Biochemical Sfp PPTase activity, qHTS | Potency, µM, for inactives: largest response in the series, negative = inhibition, usual class: inhibitors | 310,000 tested, 3.5% active;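 also: the enzyme is Sfp with the accession as filed and its product quenches rhodamine fluorescence; 0% = enzyme reaction without inhibitor and -100% = no enzyme wells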
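Fluorescence-quenching assay with 15 nM Sfp, 5 uM rhodamine-CoA and 12.5 uM BHQ-2-labelled ybbR peptide in pH 7.6 Hepes/MgCl2 buffer. Enzyme was pre-incubated with compound for 15 min at room temperature. Rate was taken from the 30-min fluorescence change (525/598 nm).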
An asterisk follows results filed as active; i = inactive; ? = inconclusive; · = no result shown; [ ] = another dose, or the depositor's remark. Calls follow the shape of the dose curve; as a rule, active = well fitted curve in the direction sought with a large enough effect; inconclusive = small, poorly fitted or top-dose-only effect, or another doubt; inactive = no such curve, though single readings can be large; an effect the other way counts as inactive or inconclusive. Potency is read from the fitted curve at half-maximal effect.

SMILES	TDP1 block	HP1b chromo inh	BAZ2B inh	JMJD2A Tudor	G9a block	Sfp inh
CCC1CCC2(CC1)NC(=O)N(CC(=O)N1CCc3ccccc31)C2=O (centres undefined)	0%	15%	·	-11%	·	·
CC(=O)Nc1ccc2nc(-c3ccccn3)[nH]c2c1	0%	12%	?	56µM*	?	50µM*
CC(=O)N[C@H](Cc1c[nH]c2ccccc12)C(=O)O	·	23%	·	-17%	·	·
Cn1c(/C=C/c2ccccc2[N+](=O)[O-])nc2ccccc2c1=O	5µM*	11%	-6%	-4%	-5%	16%
CCC(=O)NC(c1cccs1)c1cc(Cl)c2ccccc2c1O (centres undefined)	0%	26%	?	-24%	2%[0.501 µM]	·
O=C(N/N=C/c1cc2c(cc1Br)OCO2)c1cc2ccccc2o1	·	26%	-25%	-25%	40µM*	-22%
CCCN(C(=O)c1ccccc1Cc1ccccc1)C1CCS(=O)(=O)C1 (centres undefined)	1%	20%	-12%	-4%	-28%	·
O=C(O)c1ccccc1Nc1ccccc1C(=O)O	8%	-6%	-9%	?	79µM*	7%
O=C1CC(/C=C/c2ccco2)=Nc2ccccc2N1	4%	17%	-12%	-29%	45µM*	-23%
CSc1ccc(-c2sc(Nc3ccccc3)n[n+]2-c2ccc(F)cc2)cc1	·	-7%	?	56µM*	50µM*	13%
O=C(C[C@H]1C[C@H](C(=O)N2CCCCC2)[C@@]2(CCc3ccccc3)c3[nH]c4ccc(Cl)cc4c3CCN2C1=O)NCc1cccc(C(F)(F)F)c1	1%[56.1 µM]	15%	·	-29%	·	·
Cc1csc(=Nc2cccnc2)n1Cc1ccco1	8%	-10%	45µM*	-19%	-38%	-10%
O=C(/C=C/c1ccccc1Cl)c1ccccc(=O)c1O	11%	?	56µM*	?	32µM*	45µM*
Oc1ccccc1C1=NN(c2ccccc2)C(c2ccc(F)cc2)C1 (centres undefined)	·	291%	140%	220%	386%	-4%
N#Cc1ccc(C(=O)OCC(=O)N2CCOCC2)cc1	0%	29%	-25%	1%	50µM*	17%
COCc1nnc(NC(=O)C2CC(=O)N(CCc3ccc(F)cc3)C2)s1 (centres undefined)	2%	-29%	?	-8%	40µM*	?
COc1ccc(CN2CCNC(=O)C2CC(=O)N(C)Cc2nccs2)cc1OC (centres undefined)	0%	28%	0%	-16%	·	-13%
COc1ccc2c(c1)c(=O)oc1cc(OCC(=O)N3CCC(C)CC3)ccc12	·	-45%	?	50µM*	8.9µM*	-5%
CSc1nsc(/C=C/Nc2ccc(C(=O)O)cc2)c1C#N	7%	?	40µM*	?	13µM*	-23%
CCOc1ccc(OCCCC(=O)N2CCN(S(=O)(=O)c3ccc(Cl)cc3)CC2)cc1	-1%	?	45µM*	18µM*	2.8µM*	·
O=C(Nc1ccc(N2CCOCC2)cc1)C1(c2ccc(Cl)cc2)CCC1	2%	-6%	?	-33%	45µM*	12%
CC1(C)Cc2c(sc(NC(=O)c3ccccc3)c2C(=O)O)CO1	3%	-17%	-35%	-4%	45µM*	-21%
CCCCC(CC)CCC(CC(C)C)OS(=O)(=O)O (centres undefined)	·	·	·	·	-3%[12.7 µM]	13%
COc1cccc(CN2CCN(Cc3cc(OC)c(OC)c(OC)c3)CC2)c1OC	6%	?	56µM*	7.9µM*	2.8µM*	-20%
O=C(NCCCc1cnc[nH]1)NCCCN(Cc1ccc(Cl)cc1)c1ccc(Br)cn1	·	?	·	45µM*	·	·
SMILES	TDP1 block	HP1b chromo inh	BAZ2B inh	JMJD2A Tudor	G9a block	Sfp inh
NC(=O)C1CC(=O)N(c2ccc(OCc3ccc(F)cc3)cc2)C1 (centres undefined)	2%	45%	-2%	-12%	-4%	3%
CCCCCCCCCCCCCCC/C=C/[C@@H](O)[C@H](NC(=O)CCCCCCCCCCCCC)OC (tested in a mixture with another compound)	11%	·	·	·	20µM*	·
C=CCn1c(=O)/c(=C/c2ccc(C)o2)s/c1=C(/C#N)C(=O)c1ccccc1	6%	?	11µM*	-18%	?	?
Cc1ccc2nc3c(cc2c1)c(C)nn3-c1ccccc1	·	i	416%	476%	i	-8%
O=C(C1CCCN(S(=O)(=O)c2ccccc2)C1)N1CCCCC1 (centres undefined)	3%[56.1 µM]	30%	-2%	-14%	·	13%
COc1ccc2c(C)c(C(=O)O)oc2c1	3%	63%	2%	-25%[57.1 µM]	-18%	5%
O=C(C[n+]1ccc2ccccc2c1)c1cccc2ccccc12	0%	19%	-19%	-29%	28µM*	-13%
Cn1c(SCC#N)nnc1-c1cnccn1	3%	25%	1%	-11%	1.4µM*	9%
Cc1cc2c(cc3c(SCC(=O)Nc4cccc(Cl)c4C)nnc(C)n32)o1	3%	26%	-17%	-19%	?	·
CC(C)CCN(CC(=O)NC1CCCC1)C(=O)C(=O)Nc1ccc2c(c1)OCCO2	2%	22%	3%	-7%	8%	-2%
CC(=O)C1=C(c2ccccc2)OC(N)=C(C#N)C1c1ccccc1C (centres undefined)	1%	4%	-24%	-22%	?	-5%
COc1ccccc1CNC(=O)c1cnn2c(C)c(Cc3ccc(F)cc3)c(C)nc12	3%	24%	0%	-26%	-17%[59 µM]	·
COc1ccc(-n2c(-c3ccc(C)cc3)n[nH]c2=S)cc1	6%	-1%	-7%	20µM*	4µM*	89µM*
O=C(Nc1sc2c(c1C(=O)O)CCCCC2)c1ccccc1	-3%	?	?	-28%	·	40µM*
Cc1cc(C=O)c(C)n1-c1ccc(N2CCCCC2)c([N+](=O)[O-])c1	12%	?	40µM*	35µM*	13µM*	18%
O=C(NN=C1CCCCCC1)c1ccc(Cl)s1	3%[56.1 µM]	17%	-9%	-8%	·	2%
CC1CCCN(CCCNS(=O)(=O)c2cc(Br)cc3c2N(C(=O)C2CC2)CC3)C1 (centres undefined)	14%	24%	4%	-2%	26%[59 µM]	1%
O=C(CN1C(=O)COc2ccccc21)NCCCN1CCc2ccccc2C1	0%	22%	-3%	?	?	20µM*
Cc1ccc(N(CCC#N)C(=O)CN2C(=O)NC(Cc3ccccc3)C2=O)cc1 (centres undefined)	4%	27%	-13%	1%	9%	37%
